Source: PubChem BioAssay (Tox21)
Unmarked numbers belong to inactive results. Records with an inconclusive call do not appear. Where a call stands in place of a potency, no number is given. The source made the active and inactive calls. Unless noted, calls come from the whole dose curve; as a rule, active = well fitted curve in the direction sought with a large enough effect in the repeat runs; inconclusive = weak or mixed curves; inactive = no such curve, though single readings can be large; an effect the other way counts as inactive or inconclusive.

Experiments:
[1] = qHTS assay to identify small molecule antagonists of the estrogen related receptor (ERR) signaling pathway from Tox21 library - cell viability counter screen (AID 1224834); note: nearly all actives have a fitted effect of over 30% in size; note: potency is the fitted concentration of half-maximal effect
Outline: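 Seeded ERR cells were rested 6 h at 37 C/5% CO2 before compounds, positive and negative controls or DMSO were added. Incubation continued for 17.5 h, and viability was then quantified by CellTiter-Fluor fluorescence.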

[2] = molecular target: Luciferin 4-monooxygenase (Photinus pyralis) (UniProt P08659); assay: qHTS assay to identify small molecule inhibitors of firefly luciferase (AID 1224835); note: nearly all actives have a fitted effect of over 25% in size; note: potency is the fitted concentration of half-maximal effect
Outline: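 Quantitative HTS format; KM concentrations of both substrates. Purified P. pyralis FLuc activity quantified from luminescence images.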

[3] = molecular target: Nuclear receptor subfamily 1 group I member 3 (Homo sapiens) (UniProt Q14994); assay: qHTS assay to identify small molecule antagonists of the constitutive androstane receptor (CAR) signaling pathway (AID 1224838); note: nearly all actives have a fitted effect of over 40% in size
Outline: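 Human hepatoma HepG2 cells expressing hCAR and a CYP2B6 promoter (2.2 kb) luciferase construct; compound titration (15 points) with 50 nM CITCO final, 24 h at 37 C/5% CO2; luminescence via ONE-Glo after 30 min at room temperature.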

[4] = molecular target: Nuclear receptor subfamily 1 group I member 3 (Homo sapiens) (UniProt Q14994); assay: qHTS assay to identify small molecule agonists of the constitutive androstane receptor (CAR) signaling pathway (AID 1224839); note: nearly all actives have a fitted effect of over 15% in size; note: potency is the fitted concentration of half-maximal effect;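 for activation: HepG2 cells stably carrying human CAR and a CYP2B6 luciferase reporter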
Outline: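 HepG2 cells stably expressing hCAR and a CYP2B6-2.2kb luciferase reporter were treated with compounds at 15 concentrations plus 0.75 uM PK11195 (final) for 24 h at 37 C; luminescence was read after ONE-Glo addition.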

[5] = qHTS assay to identify small molecule antagonists of the estrogen related receptor signaling pathway with the pleiotropic PPARgamma coactivator (PGC) from Tox21 10K library - cell viability counter screen (AID 1224840; active = well fitted cell-killing curve with a large enough effect in the repeat runs, not every such curve was filed as active; note: nearly all actives have a fitted effect of over 40% in size; note: potency is the fitted concentration of half-maximal effect)
Outline: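 Seeded PGC/ERR cells (2,000/well, 6 h, 37 C/5% CO2) get compound by pin tool; 17.5 h incubation at 37 C; CellTiter-Fluor added, 30 min, fluorescence measured.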

[6] = molecular target: Thyrotropin receptor (Homo sapiens) (UniProt P16473); assay: qHTS assay to identify small molecule agonists of the thyroid stimulating hormone receptor (TSHR) signaling pathway (AID 1224843; calls by dose curve; note: nearly all actives have a fitted effect of over 45% in size)
Outline: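 Using 15 concentrations per compound in triplicate, cAMP production was monitored in TSHR-HEK293 cells after 30 min compound incubation at RT; HTRF reagents followed, with fluorescence intensity recorded after 1 h.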

[7] = qHTS assay to identify small molecule agonists of the hypoxia (HIF-1) signaling pathway - cell viability counter screen (AID 1224844; calls by dose curve; note: nearly all actives have a fitted effect of over 50% in size)
Outline: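 HRE-bla ME-180; 0.5% dFBS; cpd 17 h, 37C, 5% CO2; CellTiter-Glo lum., 30 min RT, post-FRET read, same wells.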

[8] = qHTS assay to identify small molecule agonists of H2AX (AID 1224845; active = well fitted activation curve with a large enough effect in the signal ratio in the repeat runs, not every such curve was filed as active; the % refers to the signal ratio; note: potency is the fitted concentration of half-maximal effect)
Outline: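 Wild-type CHO-K1 cells plated overnight, then exposed 3 hr at 37C to compounds at 15 concentrations (0.76% DMSO). Lysed, then HTRF anti-pH2AX(S139)-cryptate/anti-H2AX-d2 detection after 24 hr at room temperature; emissions 665 and 620 nm.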

[9] = qHTS assay to identify small molecule agonists of the hypoxia (HIF-1) signaling pathway (AID 1224846; active = well fitted activation curve with a large enough effect in the signal ratio in the repeat runs, not every such curve was filed as active; the % refers to the signal ratio)
Outline: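 Reporter induction in HRE-bla ME-180 cells is taken as agonism: cells sit 5 hrs after plating, receive compounds or DMSO only, incubate 17 hrs at 37C under 5% CO2, and are loaded with CCF4-AM for beta-lactamase FRET measurement.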

[10] = qHTS assay to identify small molecule agonists of H2AX - cell viability counter screen (AID 1224847; calls by dose curve; note: top concentration of the series differs between compounds; nearly all actives have a fitted effect of over 30% in size)
Outline: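 Wild-type CHO-K1 cells (10% FBS medium) were plated overnight at 37C, exposed to compounds at 15 concentrations for 3 hr at 37C (0.76% DMSO final), and viability was read as CellTiter-Glo luminescence after 30 min at room temperature.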

[11] = qHTS RealTime-Glo MT Cell Viability Assay in HEK293 cells - 32 hour (AID 1224868); note: top concentration of the series differs between compounds; nearly all actives have a fitted effect of over 50% in size
Outline: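 Nonlytic real-time viability readout: viable cells convert prosubstrate to NanoLuc substrate, giving luminescence proportional to live cell number. HEK293, 600 cells/well, compound added after 5 h, continuous culture at 37 C.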

[12] = A CellTox Green Cytotoxicity Assay to monitor cytotoxicity in HEK293 cells - 0 hour (AID 1224869); note: nearly all actives have a fitted effect of over 50% in size
Outline: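 Tox21 screen in HEK293: membrane-impermeant cyanine dye fluoresces on binding dead-cell DNA; compound pinned 5 h post-seeding, plates held at 37 C, signal read repeatedly through 40 h.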

[13] = qHTS RealTime-Glo MT Cell Viability Assay in HepG2 cells - 40 hour (AID 1224870); note: nearly all actives have a fitted effect of over 50% in size
Outline: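 HepG2 cells mixed with RealTime-Glo MT reagents (NanoLuc plus cell-permeant prosubstrate) were seeded at 600 cells/well, incubated 5 h at 37 C/5% CO2, then pinned with compounds in DMSO; nonlytic luminescence tracked viability during 40 h treatment.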

[14] = qHTS RealTime-Glo MT Cell Viability Assay in HepG2 cells - 24 hour (AID 1224867); note: nearly all actives have a fitted effect of over 50% in size
Outline: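 Luminescence read-out: viable HepG2 cells reduce a prosubstrate to a NanoLuc substrate, giving a signal proportional to live cell number. Reads taken at 0, 8, 16, 24, 32 and 40 h of compound exposure at 37 C.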

[15] = qHTS assay to identify small molecule agonists of the constitutive androstane receptor (CAR) signaling pathway - cell viability counter screen (AID 1224836); note: nearly all actives have a fitted effect of over 45% in size
Outline: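 HepG2 cells stably carrying hCAR and a CYP2B6-2.2kb reporter were plated 4 h, then given compounds at 15 concentrations plus PK11195 (final 0.75 uM). After 23 h at 37 C, viability was read by CellTiter-Fluor fluorescence.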

[16] = qHTS assay to identify small molecule antagonists of the constitutive androstane receptor (CAR) signaling pathway - cell viability counter screen (AID 1224837); note: nearly all actives have a fitted effect of over 45% in size
Outline: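 To flag cytotoxic false antagonists, HepG2 hCAR/CYP2B6-2.2kb cells were treated 23 hr with 15-concentration compound series and 50 nM CITCO at 37 C/5% CO2; CellTiter-Fluor fluorescence was the measured end point.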

[17] = qHTS assay to identify small molecule antagonists of the estrogen related receptor signaling pathway with the pleiotropic PPARgamma coactivator (PGC) from Tox21 10K library (AID 1224841; call rule not given here)
Outline: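 Test chemicals dissolved in DMSO were applied to pre-incubated (6 h) PGC/ERR cells at 2,000 cells/well for an 18 h, 37 C treatment; reporter luminescence was then read using One-Glo.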

[18] = qHTS assay to identify small molecule agonists of the estrogen related receptor signaling pathway with the pleiotropic PPARgamma coactivator (PGC) from Tox21 10K library (AID 1224842); note: nearly all actives have a fitted effect of over 15% in size; note: potency is the fitted concentration of half-maximal effect
Outline: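 PGC/ERR reporter cells (NTP line) were seeded 2,000 per well, rested 6 h at 37 C/5% CO2, then pin-dosed with compounds in DMSO for 18 h at 37 C; luciferase read by One-Glo luminescence after 30 min at room temperature.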

[19] = qHTS assay to identify small molecule agonists of the estrogen related receptor (ERR) signaling pathway from Tox21 library (AID 1224849; calls by dose curve; note: nearly all actives have a fitted effect of over 15% in size); settings: ERR reporter cell line, ONE-Glo luciferase, 18 h; at 92.4 µM (top of the series) unless noted
Outline: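 Tox21 compounds tested for ERR agonism in an NTP reporter cell line: 18 h treatment at 37 C, then ONE-Glo luminescence.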

[20] = qHTS assay to identify small molecule antagonists of the estrogen related receptor (ERR) signaling pathway from Tox21 library (AID 1224848); note: nearly all actives have a fitted effect of over 50% in size
Outline: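 Tox21 10K compounds in DMSO tested for ERR pathway antagonism in NTP's ERR cell line; 18 h, 37 C exposure; ONE-Glo luminescence.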

Chain of Nuclear receptor subfamily 1 group I member 3 (Homo sapiens) (Q14994 whole entry, looked up): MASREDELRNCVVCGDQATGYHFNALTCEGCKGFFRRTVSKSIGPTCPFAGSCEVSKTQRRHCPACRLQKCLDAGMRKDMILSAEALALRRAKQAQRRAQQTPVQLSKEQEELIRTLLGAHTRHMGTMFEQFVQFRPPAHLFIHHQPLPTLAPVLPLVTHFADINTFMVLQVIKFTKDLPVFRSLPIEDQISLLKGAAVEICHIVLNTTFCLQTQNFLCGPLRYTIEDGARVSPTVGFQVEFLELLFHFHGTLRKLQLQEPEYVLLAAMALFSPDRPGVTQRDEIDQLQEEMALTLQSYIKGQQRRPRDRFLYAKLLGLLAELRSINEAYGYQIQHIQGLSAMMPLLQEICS
Chain of Luciferin 4-monooxygenase (Photinus pyralis) (P08659 whole entry, looked up): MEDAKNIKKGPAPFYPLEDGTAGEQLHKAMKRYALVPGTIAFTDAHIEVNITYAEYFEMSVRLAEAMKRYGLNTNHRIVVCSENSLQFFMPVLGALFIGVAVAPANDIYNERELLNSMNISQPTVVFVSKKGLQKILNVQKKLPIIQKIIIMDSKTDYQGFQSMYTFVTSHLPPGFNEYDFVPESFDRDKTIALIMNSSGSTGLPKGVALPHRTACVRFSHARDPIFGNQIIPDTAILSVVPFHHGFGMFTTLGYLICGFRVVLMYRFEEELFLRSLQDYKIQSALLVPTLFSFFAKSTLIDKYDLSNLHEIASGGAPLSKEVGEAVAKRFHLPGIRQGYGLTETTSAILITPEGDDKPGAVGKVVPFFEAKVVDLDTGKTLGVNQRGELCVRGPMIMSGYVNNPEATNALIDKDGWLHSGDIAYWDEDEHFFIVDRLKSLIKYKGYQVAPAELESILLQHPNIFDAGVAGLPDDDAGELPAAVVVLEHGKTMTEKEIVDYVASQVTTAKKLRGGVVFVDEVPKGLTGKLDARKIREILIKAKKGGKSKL
Chain of Thyrotropin receptor (Homo sapiens) (P16473 whole entry, looked up): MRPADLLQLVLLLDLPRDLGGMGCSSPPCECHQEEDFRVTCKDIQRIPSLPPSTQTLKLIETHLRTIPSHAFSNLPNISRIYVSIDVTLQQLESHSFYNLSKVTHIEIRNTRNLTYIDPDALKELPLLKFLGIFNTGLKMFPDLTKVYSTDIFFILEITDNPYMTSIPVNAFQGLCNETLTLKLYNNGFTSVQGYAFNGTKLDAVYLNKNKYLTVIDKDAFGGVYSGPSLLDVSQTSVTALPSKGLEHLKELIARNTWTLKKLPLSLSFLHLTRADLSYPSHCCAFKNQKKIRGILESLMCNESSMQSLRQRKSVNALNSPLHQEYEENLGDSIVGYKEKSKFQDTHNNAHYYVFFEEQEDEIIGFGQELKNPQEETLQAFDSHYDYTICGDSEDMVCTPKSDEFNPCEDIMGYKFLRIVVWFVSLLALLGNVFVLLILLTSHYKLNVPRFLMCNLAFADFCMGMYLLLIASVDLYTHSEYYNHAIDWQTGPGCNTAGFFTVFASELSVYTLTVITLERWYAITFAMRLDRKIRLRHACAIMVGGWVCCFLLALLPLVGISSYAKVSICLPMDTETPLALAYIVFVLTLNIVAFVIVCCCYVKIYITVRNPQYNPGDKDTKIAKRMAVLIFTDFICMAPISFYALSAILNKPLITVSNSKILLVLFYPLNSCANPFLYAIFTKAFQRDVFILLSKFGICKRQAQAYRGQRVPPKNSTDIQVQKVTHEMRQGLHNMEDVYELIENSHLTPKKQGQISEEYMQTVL

In the case of `O=P(Cl)(Cl)Cl`, the Potency [1] is reported as “inactive”, the Potency [2] is reported as “inactive” and the Potency [3] is reported as “inactive”. For the same molecule, the Potency [4] was “inactive”, the Potency [5] was “inactive” and the Potency [6] was “inactive”. For the same molecule, the Potency [7] was “inactive”, the Potency [8] was “inactive” and the Potency [9] was “inactive”. The Potency [10] was “inactive”, the Potency [11] was “inactive” and the Potency [12] was “inactive”. For the same molecule, the Potency [13] was “inactive”.

In the case of `c1cc[n+]2c(c1)-c1cccc[n+]1CC2`, the Potency [1] is reported as “inactive”, the Potency [2] is reported as “inactive” and the Potency [3] is reported as “inactive”. For the same molecule, the Potency [5] was “inactive”, the Potency [6] was “inactive” and the Potency [7] was “inactive”. The Potency [8] was “inactive”, the Potency [9] was “inactive” and the Potency [10] was “inactive”. The Potency [14] was “inactive”, the Potency [11] was “inactive” and the Potency [12] was “inactive”. The Potency [13] was “inactive”.

For `CC1(C)C(C=C(Cl)Cl)C1C(=O)OC(C#N)c1ccc(F)c(Oc2ccccc2)c1` (centres undefined), the Potency [1] was “inactive”, the Potency [15] was “inactive” and the Potency [16] was “inactive”. The Potency [3] was “inactive”, the Potency [4] was “inactive” and the Potency [5] was “inactive”. For the same molecule, the Potency [17] was “inactive”, the Potency [18] was “inactive” and the Potency [7] was “inactive”. For the same molecule, the Potency [8] was “inactive”, the Potency [10] was “inactive” and the activity change, positive = activation [19] was -26.4%. The Potency [14] was “inactive”, the Potency [11] was “inactive” and the Potency [12] was “inactive”.

With `CNC(=O)/C=C(\C)OP(=O)(OC)OC` the Potency [1] was “inactive”, the Potency [15] was “inactive” and the Potency [16] was “inactive”. For the same molecule, the Potency [3] was “inactive”, the Potency [4] was “inactive” and the Potency [5] was “inactive”. The Potency [17] was “inactive”, the Potency [18] was “inactive” and the Potency [6] was “inactive”. The Potency [7] was “inactive”, the Potency [9] was “inactive” and the Potency [10] was “inactive”. For the same molecule, the Potency [20] was “inactive”, the activity change, positive = activation [19] was -0.497% and the Potency [11] was “inactive”. For the same molecule, the Potency [12] was “inactive” and the Potency [13] was “inactive”.

In the case of `CSC(=O)c1c(C(F)F)nc(C(F)(F)F)c(C(=O)SC)c1CC(C)C`, the Potency [1] is reported as “inactive”, the Potency [15] is reported as “inactive” and the Potency [16] is reported as “inactive”. For the same molecule, the Potency [3] was “inactive”, the Potency [5] was “inactive” and the Potency [7] was “inactive”. For the same molecule, the Potency [8] was “inactive”, the Potency [9] was “inactive” and the Potency [10] was “inactive”. For the same molecule, the Potency [14] was “inactive”, the Potency [11] was “inactive” and the Potency [12] was “inactive”. For the same molecule, the Potency [13] was “inactive”.

In the case of `O.O.O.O=C([O-])[C@H]([O-])[C@@H]([O-])C(=O)[O-].O=C([O-])[C@H]([O-])[C@@H]([O-])C(=O)[O-].[K+].[K+].[Sb+3].[Sb+3]`, the Potency [1] is reported as 17.3 µM (active), the Potency [2] is reported as “inactive” and the Potency [5] is reported as 19.4 µM (active). For the same molecule, the Potency [8] was 114 µM (active), the Potency [10] was “inactive” and the Potency [12] was “inactive”. For the same molecule, the Potency [13] was “inactive”.

In the case of `Nc1ccc(N=Nc2ccccc2)cc1`, the Potency [1] is reported as 24.3 µM (active), the Potency [2] is reported as 2.24 µM (active) and the Potency [3] is reported as “inactive”. For the same molecule, the Potency [4] was 30.6 µM (active), the Potency [5] was 24.3 µM (active) and the Potency [17] was “inactive”. The Potency [18] was 3.06 µM (active), the Potency [6] was “inactive” and the Potency [20] was “inactive”. For the same molecule, the activity change, positive = activation [19] was 69.2% (active), the Potency [14] was “inactive” and the Potency [12] was “inactive”. The Potency [13] was “inactive”.

For `CC(C)Br`, the Potency [1] was “inactive”, the Potency [15] was “inactive” and the Potency [3] was “inactive”. For the same molecule, the Potency [4] was “inactive”, the Potency [5] was “inactive” and the Potency [7] was “inactive”. The Potency [8] was “inactive”, the Potency [9] was “inactive” and the Potency [10] was “inactive”. The Potency [14] was “inactive”, the Potency [11] was “inactive” and the Potency [12] was “inactive”. For the same molecule, the Potency [13] was “inactive”.
